Laboratory results from PubChem BioAssay (Tox21).
Inconclusive results are not listed. Calls of active or inactive are those of the source. Unless noted, the call rests on the fitted dose curve; in most records, active means well fitted curve in the direction sought with a large enough effect in the repeat runs; inconclusive means weak or mixed curves; inactive means no such curve, though single readings can be large; an effect the other way counts as inactive or inconclusive.

Assays:
[1] = biological target: Estrogen receptor beta (Homo sapiens) (UniProt Q92731); assay: qHTS assay to identify small molecule agonists of the estrogen receptor beta (ER-beta) signaling pathway (AID 1259377; active means well fitted activation curve with a large enough effect in the signal ratio in the repeat runs, not every such curve was filed as active; the % refers to the signal ratio; further: potency means the concentration at half of the fitted maximal effect)
Summary of the method: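 HEK293T ER-beta-UAS-bla; 2% charcoal-stripped FBS; cells pre-incubated 6 hr, compound 16 hr, 37C/5% CO2; LiveBLAzer B/G FRET substrate 2 h RT; fluorescence intensity read.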

[2] = qHTS assay to identify small molecule agonists of the androgen receptor (AR) signaling pathway in the presence of an antagonist - cell viability counter screen (AID 1259379); further: nearly all actives have a fitted effect of over 25% in size; further: potency means the concentration at half of the fitted maximal effect
Summary of the method: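 Seed MDA-kb2 at 3,000 cells/well; incubate 5 hr, 37C, 0% CO2. Add nilutamide to 3.0uM final, then pin compounds at 15 concentrations. Incubate 16 hr. Add CellTiter-Fluor at 15 hr, read fluorescence after 1 hr.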

[3] = qHTS assay to identify small molecule agonists of the estrogen receptor beta (ER-beta) signaling pathway - cell viability counter screen (AID 1259380); further: nearly all actives have a fitted effect of over 30% in size; further: potency means the concentration at half of the fitted maximal effect
Summary of the method: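 CellTiter-Glo read, 30 min RT, same wells as bla assay; cells ER-beta-UAS-bla HEK293T; 16 hr compound, 37C; medium 2% charcoal-stripped FBS.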

[4] = qHTS assay to identify small molecule antagonists of the estrogen receptor beta (ER-beta) signaling pathway - cell viability counter screen (AID 1259382);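 further: HEK293T cells carrying ER-beta-UAS-bla reporter stimulated with estradiol; series mostly up to about 92 µM; nearly all actives have a fitted effect of over 55% in size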
Summary of the method: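 In this multiplexed counter screen, cells were seeded at 2,000 per well in medium with 2% charcoal-stripped FBS and incubated 6 hr before compound and 1nM final E2 were added. Sixteen hours later, ATP-based luminescence reported viability.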

[5] = biological target: Estrogen receptor (Homo sapiens) (UniProt P03372); assay: qHTS assay to identify small molecule agonists of the estrogen receptor alpha (ER-alpha) signaling pathway in the presence of an antagonist (AID 1259383; calls by dose curve; further: top concentration of the series differs between compounds; nearly all actives have a fitted effect of over 15% in size)
Summary of the method: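 Stably transfected VM7Luc4E2 reporter cells, kept 5 days in charcoal-stripped serum, received ICI-182,780 at 10.0nM final before compound addition. Following 22hr incubation at 37C and 5% CO2, luciferase signal was read by luminescence.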

[6] = qHTS assay to identify small molecule agonists or antagonists of the thyroid stimulating hormone receptor (TSHR) signaling pathway - wild type cell line counter screen (AID 1259384; calls by dose curve)
Summary of the method: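 Wild-type HEK293 cells were plated 18 h at 37 C/5% CO2, pin-dosed with compound plus Ro20-1724 medium, held 30 min at room temperature, then given cAMP-d2 and anti-cAMP-cryptate; fluorescence was read after 1 h. Fifteen concentrations, triplicate.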

[7] = biological target: Thyrotropin receptor (Homo sapiens) (UniProt P16473); assay: qHTS assay to identify small molecule antagonists of the thyroid stimulating hormone receptor (TSHR) signaling pathway (AID 1259385; calls by dose curve; further: nearly all actives have a fitted effect of over 20% in size; further: potency means the concentration at half of the fitted maximal effect)
Summary of the method: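 TSHR-HEK293 cells were plated and held 18 h at 37C/5% CO2, then given compound plus Ro20-1724 and stimulated with TSH at 1.5 ng/mL final. After 30 min at room temperature, cAMP was detected with cAMP-d2/anti-cAMP-cryptate (1 h) by fluorescence.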

[8] = qHTS assay to identify small molecule agonists of the estrogen receptor alpha (ER-alpha) signaling pathway in the presence of an antagonist - cell viability counter screen (AID 1259386);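 further: cells exposed to compounds for 22 h at 37 °C before the viability read; nearly all actives have a fitted effect of over 30% in size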; further: potency means the concentration at half of the fitted maximal effect
Summary of the method: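 Viability counter screen using VM7Luc4E2 (full-length ER-alpha, four ERE-luciferase). The cells were treated with compounds alongside ICI-182,780 10.0nM for 22hr, and live-cell protease fluorescence was quantified with CellTiter-Fluor.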

[9] = biological target: Progesterone receptor (Homo sapiens) (UniProt P06401); assay: qHTS assay to identify small molecule agonists of the progesterone receptor (PR) signaling pathway (AID 1346784; calls by dose curve; further: nearly all actives have a fitted effect of over 30% in size)
Summary of the method: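 Beta-lactamase reporter read-out: after 16 hr compound treatment at 37C and a further 2 hr at room temperature with LiveBLAzer B/G FRET substrate, fluorescence was measured in PR-UAS-bla HEK 293T cells grown in 2% charcoal-stripped serum.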

[10] = biological target: Progesterone receptor (Homo sapiens) (UniProt P06401); assay: qHTS assay to identify small molecule antagonists of the progesterone receptor (PR) signaling pathway (AID 1346795; active means well fitted inhibition curve with a large enough effect in the signal ratio in the repeat runs, not every such curve was filed as active; the % refers to the signal ratio; further: potency means the concentration at half of the fitted maximal effect)
Summary of the method: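 Read-out is fluorescence from the LiveBLAzer B/G FRET substrate, cleaved by a UAS-controlled beta-lactamase in PR-UAS-bla HEK293T cells after 16 hr exposure to compound plus 1 nM promegestone (final), followed by 2 hr at room temperature.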

[11] = qHTS assay to identify small molecule antagonists of the progesterone receptor (PR) signaling pathway - cell viability counter screen (AID 1346798);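 further: HEK293T PR-UAS-bla cells stimulated with the agonist R5020; series mostly up to about 92 µM; nearly all actives have a fitted effect of over 50% in size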
Summary of the method: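 HEK293T PR-UAS-bla, 2% charcoal-stripped FBS; 4 hr pre-plate; cpd + R5020, 16 h 37C; LiveBLAzer read first; then CellTiter-Glo 30 min RT, luminescence.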

[12] = qHTS assay to identify small molecule agonists of the progesterone receptor (PR) signaling pathway - cell viability counter screen (AID 1346799; calls by dose curve; further: nearly all actives have a fitted effect of over 45% in size)
Summary of the method: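 Luminescence from CellTiter-Glo, added after the beta-lactamase FRET read in the same wells, gave cytotoxicity in PR-UAS-bla HEK293T cells treated with compounds for 16 hr at 37C.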

[13] = qHTS assay to identify small molecule antagonists of the TGF-beta/Smad signaling pathway - cell viability counter screen (AID 1346824); further: nearly all actives have a fitted effect of over 50% in size
Summary of the method: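 SBE-bla HEK 293T cells were plated overnight at 37 C, then given compounds in DMSO plus TGF-beta1 (added as 0.25 ng/mL solution) for 5 hr. After the bla read, CellTiter-Glo was added to the same wells and luminescence read after 30 min at room temperature.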

[14] = qHTS assay to identify small molecule agonists of the TGF-beta/Smad signaling pathway - cell viability counter screen (AID 1346829); further: top concentration of the series differs between compounds; nearly all actives have a fitted effect of over 45% in size
Summary of the method: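 SBE-bla HEK 293T cells plated overnight, compound exposure 5 hr at 37 C. Viability read in the same wells by CellTiter-Glo luminescence after 30 min at room temperature, following the beta-lactamase read.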

[15] = qHTS assay to identify small molecule agonists of the TGF-beta/Smad signaling pathway (AID 1346859; active means well fitted activation curve with a large enough effect in the signal ratio in the repeat runs, not every such curve was filed as active; the % refers to the signal ratio; further: series mostly up to about 77 µM)
Summary of the method: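 SBE-bla HEK 293T, 4,000 cells/well, plated o/n; cpd in DMSO, 5 hr, 37 C/5% CO2; B/G FRET substrate 2 hr RT; ex 405, em 460/530 nm.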

[16] = biological target: Thyrotropin-releasing hormone receptor (Homo sapiens) (UniProt P34981); assay: qHTS assay to identify small molecule antagonists of the thyrotropin-releasing hormone receptor (TRHR) signaling pathway (AID 1346877; active means well fitted inhibition curve with a large enough effect in the repeat runs, not every such curve was filed as active; further: series mostly up to about 51 µM)
Summary of the method: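 Following an 18 h incubation at 37 °C and a 2 h calcium dye load, TRHR-HEK293 cells were exposed to compound (5 min, room temperature) and challenged with TRH, 1 nM final.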

[17] = biological target: Thyrotropin-releasing hormone receptor (Homo sapiens) (UniProt P34981); assay: qHTS assay to identify small molecule agonists of the thyrotropin-releasing hormone receptor (TRHR) signaling pathway (AID 1346891; calls by dose curve; further: series mostly up to about 58 µM)
Summary of the method: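 Intracellular calcium rise, read as fluorescence every second for 3 min, served as the agonist signal in dye-loaded HEK293 cells expressing TRHR; each compound ran at 15 concentrations in triplicate.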

[18] = Human pregnane X receptor (PXR) small molecule agonists, qHTS cell viability counter screen (AID 1346977); further: nearly all actives have a fitted effect of over 50% in size; further: potency means the concentration at half of the fitted maximal effect
Summary of the method: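 PXR-Luc HepG2, 2,000 cells/well, 5% charcoal-stripped FBS; 5hr settle; cpd 24hr, 37C/5% CO2; CellTiter-Fluor at 23hr, read 1hr later (fluorescence).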

[19] = biological target: Androgen receptor (Homo sapiens) (UniProt P10275); assay: qHTS assay to identify small molecule agonists of the androgen receptor (AR) signaling pathway in the presence of an antagonist (AID 1259381; calls by dose curve; further: nearly all actives have a fitted effect of over 15% in size; further: potency means the concentration at half of the fitted maximal effect)
Summary of the method: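 Test compounds at 15 concentrations were incubated for 16hr with MDA-kb2 reporter cells in presence of 3.0uM nilutamide (final). Signal: ONE-Glo luciferase luminescence.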

Measured: Potency

Thyrotropin-releasing hormone receptor (Homo sapiens), sequence (P34981 whole entry, looked up): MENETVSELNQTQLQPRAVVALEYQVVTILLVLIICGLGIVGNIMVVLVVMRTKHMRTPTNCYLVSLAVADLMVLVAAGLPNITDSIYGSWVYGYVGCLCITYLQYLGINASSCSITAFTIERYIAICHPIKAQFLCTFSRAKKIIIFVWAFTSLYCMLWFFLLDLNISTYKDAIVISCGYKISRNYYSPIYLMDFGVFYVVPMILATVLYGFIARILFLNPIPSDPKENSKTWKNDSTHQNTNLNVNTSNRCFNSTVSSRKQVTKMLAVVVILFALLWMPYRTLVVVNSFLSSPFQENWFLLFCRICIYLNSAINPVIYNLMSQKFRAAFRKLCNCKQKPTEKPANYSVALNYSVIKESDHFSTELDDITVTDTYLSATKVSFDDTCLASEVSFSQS
Estrogen receptor beta (Homo sapiens), sequence (Q92731 whole entry, looked up): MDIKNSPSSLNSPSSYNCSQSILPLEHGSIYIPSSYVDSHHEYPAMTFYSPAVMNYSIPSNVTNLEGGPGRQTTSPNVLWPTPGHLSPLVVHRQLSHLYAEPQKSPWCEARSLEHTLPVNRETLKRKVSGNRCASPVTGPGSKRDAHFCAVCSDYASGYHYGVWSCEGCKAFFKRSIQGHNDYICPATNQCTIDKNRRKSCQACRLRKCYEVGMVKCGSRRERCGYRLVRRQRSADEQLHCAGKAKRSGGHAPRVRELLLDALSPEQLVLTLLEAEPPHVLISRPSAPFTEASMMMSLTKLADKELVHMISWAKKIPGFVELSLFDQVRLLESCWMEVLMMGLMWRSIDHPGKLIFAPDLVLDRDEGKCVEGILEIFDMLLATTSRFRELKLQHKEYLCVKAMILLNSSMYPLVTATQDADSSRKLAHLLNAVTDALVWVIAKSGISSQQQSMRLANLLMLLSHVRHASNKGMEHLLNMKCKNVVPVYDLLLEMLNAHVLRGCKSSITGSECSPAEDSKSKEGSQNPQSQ
Estrogen receptor (Homo sapiens), sequence (P03372 whole entry, looked up): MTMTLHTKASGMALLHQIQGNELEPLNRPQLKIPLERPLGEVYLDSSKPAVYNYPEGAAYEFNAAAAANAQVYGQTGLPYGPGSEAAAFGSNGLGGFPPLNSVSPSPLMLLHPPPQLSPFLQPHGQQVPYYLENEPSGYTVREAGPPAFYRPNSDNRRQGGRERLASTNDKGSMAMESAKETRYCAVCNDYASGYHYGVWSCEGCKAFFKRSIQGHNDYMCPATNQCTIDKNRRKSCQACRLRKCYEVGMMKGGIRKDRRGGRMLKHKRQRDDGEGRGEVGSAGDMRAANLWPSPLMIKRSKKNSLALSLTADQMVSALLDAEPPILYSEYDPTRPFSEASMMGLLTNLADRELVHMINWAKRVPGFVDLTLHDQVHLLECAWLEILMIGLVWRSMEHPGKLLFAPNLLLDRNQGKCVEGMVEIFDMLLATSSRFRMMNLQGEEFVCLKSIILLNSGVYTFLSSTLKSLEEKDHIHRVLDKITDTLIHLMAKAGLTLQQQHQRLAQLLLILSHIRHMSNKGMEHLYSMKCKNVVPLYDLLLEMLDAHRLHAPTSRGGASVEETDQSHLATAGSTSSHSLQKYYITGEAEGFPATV
Androgen receptor (Homo sapiens), sequence (P10275 whole entry, looked up): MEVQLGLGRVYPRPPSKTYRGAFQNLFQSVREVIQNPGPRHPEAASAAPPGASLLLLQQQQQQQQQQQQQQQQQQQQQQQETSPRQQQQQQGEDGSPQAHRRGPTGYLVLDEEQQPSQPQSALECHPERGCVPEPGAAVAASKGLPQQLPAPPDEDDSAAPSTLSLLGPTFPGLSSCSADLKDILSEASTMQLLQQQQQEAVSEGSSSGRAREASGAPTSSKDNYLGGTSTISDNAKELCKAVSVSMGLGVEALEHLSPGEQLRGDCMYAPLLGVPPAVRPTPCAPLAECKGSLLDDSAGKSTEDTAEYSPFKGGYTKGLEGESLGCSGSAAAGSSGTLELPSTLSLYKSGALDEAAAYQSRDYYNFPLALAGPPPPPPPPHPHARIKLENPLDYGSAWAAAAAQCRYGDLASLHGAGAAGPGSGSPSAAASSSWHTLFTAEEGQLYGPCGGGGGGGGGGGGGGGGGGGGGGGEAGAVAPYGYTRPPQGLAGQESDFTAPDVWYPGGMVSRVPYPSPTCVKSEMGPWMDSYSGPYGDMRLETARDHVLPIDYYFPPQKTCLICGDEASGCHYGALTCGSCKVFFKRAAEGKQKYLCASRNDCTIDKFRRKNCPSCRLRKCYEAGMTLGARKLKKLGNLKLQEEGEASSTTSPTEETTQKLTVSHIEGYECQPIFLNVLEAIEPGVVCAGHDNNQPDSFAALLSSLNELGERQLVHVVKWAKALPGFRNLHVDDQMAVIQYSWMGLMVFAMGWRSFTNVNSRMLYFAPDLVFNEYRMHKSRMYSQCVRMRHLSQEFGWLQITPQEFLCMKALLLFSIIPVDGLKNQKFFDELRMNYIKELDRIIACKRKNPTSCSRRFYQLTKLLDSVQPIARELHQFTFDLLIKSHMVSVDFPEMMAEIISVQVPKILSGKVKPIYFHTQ
Progesterone receptor (Homo sapiens), sequence (P06401 whole entry, looked up): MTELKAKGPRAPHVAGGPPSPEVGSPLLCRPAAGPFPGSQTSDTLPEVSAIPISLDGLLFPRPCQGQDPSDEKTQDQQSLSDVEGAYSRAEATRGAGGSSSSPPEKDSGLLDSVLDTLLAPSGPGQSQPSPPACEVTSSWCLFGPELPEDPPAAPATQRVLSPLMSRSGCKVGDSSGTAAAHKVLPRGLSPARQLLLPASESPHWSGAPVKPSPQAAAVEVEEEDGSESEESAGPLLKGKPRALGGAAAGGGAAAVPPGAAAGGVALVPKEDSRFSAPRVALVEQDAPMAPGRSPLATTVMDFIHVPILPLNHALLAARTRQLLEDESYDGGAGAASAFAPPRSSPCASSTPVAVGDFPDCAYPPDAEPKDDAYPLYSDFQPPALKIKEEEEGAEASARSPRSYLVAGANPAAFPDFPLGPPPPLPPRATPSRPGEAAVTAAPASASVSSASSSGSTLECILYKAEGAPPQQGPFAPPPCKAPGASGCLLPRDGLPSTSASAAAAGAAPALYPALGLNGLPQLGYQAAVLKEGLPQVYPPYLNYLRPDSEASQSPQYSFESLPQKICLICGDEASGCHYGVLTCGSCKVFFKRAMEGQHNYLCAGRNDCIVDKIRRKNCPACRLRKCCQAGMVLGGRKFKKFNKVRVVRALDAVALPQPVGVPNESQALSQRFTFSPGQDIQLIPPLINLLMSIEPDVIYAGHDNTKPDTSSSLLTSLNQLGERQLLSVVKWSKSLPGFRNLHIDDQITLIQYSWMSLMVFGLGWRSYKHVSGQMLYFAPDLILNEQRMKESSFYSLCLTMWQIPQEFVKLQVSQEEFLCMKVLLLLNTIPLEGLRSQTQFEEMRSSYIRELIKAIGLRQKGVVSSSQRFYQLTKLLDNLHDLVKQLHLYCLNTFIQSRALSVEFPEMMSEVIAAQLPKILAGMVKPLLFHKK
Thyrotropin receptor (Homo sapiens), sequence (P16473 whole entry, looked up): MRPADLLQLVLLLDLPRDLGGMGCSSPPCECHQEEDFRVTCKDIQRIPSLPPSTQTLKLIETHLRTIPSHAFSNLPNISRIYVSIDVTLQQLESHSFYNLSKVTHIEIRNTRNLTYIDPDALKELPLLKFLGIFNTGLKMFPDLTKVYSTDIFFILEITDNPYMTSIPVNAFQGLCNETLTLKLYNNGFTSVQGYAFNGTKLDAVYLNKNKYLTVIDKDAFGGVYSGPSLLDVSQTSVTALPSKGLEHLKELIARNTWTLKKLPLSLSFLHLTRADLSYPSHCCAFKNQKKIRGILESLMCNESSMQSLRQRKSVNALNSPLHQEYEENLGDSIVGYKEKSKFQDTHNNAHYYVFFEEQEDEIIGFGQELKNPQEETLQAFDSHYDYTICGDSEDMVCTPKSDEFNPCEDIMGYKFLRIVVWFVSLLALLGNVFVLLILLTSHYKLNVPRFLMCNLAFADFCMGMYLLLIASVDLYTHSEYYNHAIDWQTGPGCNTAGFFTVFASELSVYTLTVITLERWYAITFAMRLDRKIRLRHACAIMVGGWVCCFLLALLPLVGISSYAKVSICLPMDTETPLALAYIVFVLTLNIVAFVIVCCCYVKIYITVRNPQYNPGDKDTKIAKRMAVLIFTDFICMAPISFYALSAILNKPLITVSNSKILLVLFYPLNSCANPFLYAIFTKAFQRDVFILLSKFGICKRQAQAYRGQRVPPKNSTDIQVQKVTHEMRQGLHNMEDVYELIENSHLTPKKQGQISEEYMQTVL

CCOP(=S)(OCC)SCCS(=O)(=O)CC
active: [10] 48.6 µM
not listed: [19]
inactive: all other assays above

COP(=S)(OC)Oc1cc(Cl)c(Br)cc1Cl
not listed: [7] | [8] | [10] | [11] | [12] | [13] | [18]
inactive: all other assays above

C=CC(=O)N(C)C
not listed: [19]
inactive: all other assays above

O=C(CBr)c1ccc(O)cc1
not listed: [5] | [8] | [9] | [10] | [11] | [12] | [19]
inactive: all other assays above

CC(C)(C)c1cc([N+](=O)[O-])cc(C(C)(C)C)c1O
active: [2] 8.63 µM | [8] 8.63 µM | [10] 30.6 µM | [18] 5.45 µM
not listed: [3] | [11] | [12] | [13] | [15] | [19]
inactive: all other assays above

CCCN(CCC)CCc1c[nH]c2ccccc12
not listed: [3] | [10] | [11] | [12] | [18] | [19]
inactive: all other assays above

Oc1ccc2ccc3cccc4ccc1c2c34
not listed: [3] | [5] | [10] | [14] | [15] | [19]
inactive: all other assays above

CCCSP(=O)(OCC)SCCC
active: [19] 50.3 µM
not listed: [3] | [5] | [10] | [12]
inactive: all other assays above

CC1(C)CC/C(=C/c2ccc(Cl)cc2)C1(O)Cn1cncn1 (configuration not stated)
active: [3] 6.08 µM | [19] 17.1 µM
not listed: [7] | [9] | [10] | [11] | [12] | [15]
inactive: all other assays above

O=C/C(Cl)=C(/Cl)C(=O)O
not listed: [3] | [10] | [19]
inactive: all other assays above

O=c1[nH]c2ccccc2n1CCCN1CCC(n2c(=O)[nH]c3cc(Cl)ccc32)CC1
inactive: [1] | [9] | [13] | [14] | [15]
active: [3] 9.44 µM | [7] 29.8 µM | [18] 26.6 µM

C[C@]12CC[C@H]3[C@@H](CCC4=CC(=O)CC[C@@]43C)[C@@H]1CC[C@@H]2O
inactive: [2] | [4] | [5] | [6] | [7] | [13] | [14] | [15] | [18]
active: [1] 5.41 µM

CCSC(C)CC1CC(=O)C(/C(CC)=N/OC/C=C/Cl)=C(O)C1 (configuration not stated)
inactive: all assays above

ClC1=C(Cl)C2(Cl)C3C(Cl)C=CC3C1(Cl)C2(Cl)Cl (configuration not stated)
active: [3] 61.4 µM
not listed: [10] | [13] | [14] | [16] | [17] | [18] | [19]
inactive: all other assays above
